Experimental data as given in PubChem BioAssay (NCATS).
Where “and” joins values, the source holds several entries; their conditions need not be identical. Identical values can stand only once. Records with an inconclusive call do not appear. Unmarked numbers belong to inactive results. Calls follow the shape of the dose curve; as a rule, active = well fitted inhibition curve with a large enough effect; inconclusive = small, poorly fitted or top-dose-only effect; inactive = flat fitted curve, though single readings scatter.

These molecules were tested on KB-3-1 (assay: Cytotoxic Profiling of Annotated Libraries Using Quantitative High-Throughput Screening (AID 1296008; also: nearly all actives have a fitted effect of over 60% in size)). Conditions: Five cell lines viability, CellTiter-Glo ATP luminescence, 48-72 h; max response: stronger effect = lower value.
From the text: Cell-based phenotypic screening is a commonly used approach to discover biological pathways, novel drug targets, chemical probes and high-quality hit-to-lead molecules. Many hits identified from high-throughput screening campaign are ruled out through a series of follow-up potency, selectivity/specificity, and cytotoxicity assays. Prioritization of molecules with little or no cytotoxicity for a more in-depth downstream evaluation influence the future direction of projects, so cytotoxicity profiling of the screening libraries at early stage is essential for increasing the likelihood of candidate success. […] For the annotated library, we also examined the primary targets and mechanistic pathways regularly associated with cell death. To our knowledge, this is the first study to use high-throughput screening to profile large libraries for cytotoxicity assessment in both normal and cancer cell lines. In summary, the results generated here constitutes a valuable resource for the scientific community and provides insight on identifying cytotoxic compounds with particular mechanisms of action, and prioritizing compounds with suitable cytotoxicity profile for further evaluation.
A pintool (Kalypsys) was used to transfer 23 nL of compound solution to the 1536-well assay plates. After 48 or 72 hr incubation at 37 degree Celsius, 5% CO2 and 95% humidity, 2.5 uL of CellTiter-Glo (Promega) was dispensed into each well using a dispenser (Aspect Automation, St. Paul, MN) with solenoid valves (Lee Valves, Westbrook CT). Plates were left at room temperature for 10 min before imaging the ATP-coupled luminescence using a ViewLux microplate imager (PerkinElmer, Waltham, MA).
% is scaled to controls: 0 for no effect and ±100 for the full control effect.

Compound	max response
NS(=O)(=O)c1cc(C(=O)O)cc(N2CCCC2)c1Oc1ccccc1	3.66%
C=C[C@H]1CN2CC[C@H]1C[C@H]2[C@H](O)c1ccnc2ccc(OC)cc12	4.92% and -14.4% and -25.6%
CC(C)=CCOc1ccc(/C=C/C(=O)c2ccc(OCC=C(C)C)cc2OCC(=O)O)cc1	1.11%
C[C@@H](O)[C@H]1C(=O)N2C(C(=O)O)=C([C@H]3CCCO3)S[C@H]12	3.93%
CC(=O)Nc1ccc(OC(=O)c2ccccc2OC(C)=O)cc1	-4.86%
CCCCN=C(N)N=C(N)N	1.99%
CCNC(=O)/C=C/c1cccc(Br)c1	-0.104%
CCCCNc1ccc(C(=O)OCCOCCOCCOCCOCCOCCOCCOCCOCCOC)cc1	-13.9%
CN1CCN(C2=Nc3ccccc3Sc3ccc(Cl)cc32)CC1	-8.12%
COP(=O)(OC)OC(c1ccc(Cl)cc1)P(=O)(OC)OC (stereo not given)	0.95%
CCOc1ccccc1C(N)=O	-15.7%
CN1CCN(c2cc3c(cc2F)c(=O)c(C(=O)O)cn3-c2ccc(F)cc2)CC1	-5.32%
CCOC(=O)C(C#N)=C(c1ccccc1)c1ccccc1	1.81%
NCc1ccccc1Sc1ccccc1CO	6.51%
Cl/C(=C\n1cncn1)c1ccc(Cl)cc1Cl	25.3%
C#C[C@]1(O)CC[C@H]2[C@@H]3CCC4=Cc5oncc5C[C@]4(C)[C@H]3CC[C@@]21C	-24%
CCCCCCCC/C=C\CCCCCCCCN	-6.06%
COc1ccc(/C=N/NC(=O)c2ccncc2)cc1OC	0.981%
CCOC(=O)[C@H](CCc1ccccc1)N[C@@H](C)C(=O)N1[C@H](C(=O)O)C[C@H]2CCCC[C@@H]21	8% and -12.5%
CCCCN1C[C@H](O)[C@@H](O)[C@H](O)[C@H]1CO	15.3%

Compound	max response
O=C(Nc1ccccc1)OCC(CN1CCCCC1)OC(=O)Nc1ccccc1 (stereo not given)	-1.56%
O=C1OC2(c3ccccc31)c1cc(Br)c(O)c(Br)c1Oc1c2cc(Br)c(O)c1Br	-24.7%
CCC(C(=O)OCCOCCN(CC)CC)c1ccccc1 (stereo not given)	16.3%
O=C(N/N=C/c1ccc([N+](=O)[O-])o1)c1ccc(O)cc1	-13.9%
COc1cc(NS(=O)(=O)c2ccc(N)cc2)ncn1	-8.34%
C/C=C/C=N/NC(=O)c1ccncc1	-15.9%
Cc1c[nH]c2ccccc12	8.35%
CN1CCN(C2=Nc3cc(F)ccc3Cc3ccccc32)CC1	0.909%
CC(C)Nc1cccnc1N1CCN(C(=O)c2cc3cc(NS(C)(=O)=O)ccc3[nH]2)CC1	-4.88%
O=C(CN1CCN(Cc2ccc3c(c2)OCO3)CC1)N1c2ccccc2Sc2ccccc21	6.91%
CC(C)[C@@H]1CC[C@@H](C)CC1=O	-7.81%
c1ccc(CC2=NCCN2)cc1	-6.13%
CCO[C@@H]1O[C@H](C(COCc2ccccc2)OCc2ccccc2)[C@H](OCc2ccccc2)[C@H]1O (stereo not given in full)	-15.4%
CCCCCCCCCCCCSCCOCCO	1.68%
O=C(Nc1ccc([N+](=O)[O-])cc1)Nc1ccc([N+](=O)[O-])cc1	-1.19%
Cc1ccc2c(Br)cc(Br)c(O)c2n1	8.29%
Cn1c(=O)c2[nH]c(Br)nc2n(C)c1=O	-9.6%
Cc1ccc(-c2ncc(Cl)cc2-c2ccc(S(C)(=O)=O)cc2)cn1	-5.38%
O=S(c1cc(Cl)cc(Cl)c1O)c1cc(Cl)cc(Cl)c1O	-2.92%
COc1ccc(C(=O)c2ccccc2)c(O)c1	-18.9%
